High-throughput results (PubChem BioAssay)
INS promoter inh – TRM-6 insulin promoter activity inhibition | TRM-6 cells (human fetal islet line), insulin promoter-eGFP reporter, imaging; reporter expression induced with tamoxifen | inhibition, % at 2 µM | 0.9% of 130,000 active | AID 1273;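 active means inhibition above the mean plus 3 SD, with well images judged a real hit on visual review, cut at about 60% in these data, passing the limit was not always enough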
sdo1 growth – restores growth of sdo1-depleted yeast | 0.21% of 140,000 active | z-score at 10 µM | S. cerevisiae sdo1-depleted JHY4D growth rescue, OD600 30 h; stronger effect = higher value; pdr5 snq2 efflux-pump mutant strain;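 active means z-score above 3 at both the 24 hr and the 30 hr optical density reads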
ROMK primary – modulates human ROMK potassium channel activity. P48048. Tet-inducible ROMK, thallium flux fluorescence; actives lie on both sides. B-score at 10 µM. 2% of 130,000 active. AID 1918;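 active means signal ratio slope over the read window, or its plate-corrected B-score, at least 3 SD from the plate mean, either direction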;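 further: B-score of the F/F0 ratio slope over 7 to 12 s after thallium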
Target sequence (P48048 whole entry, looked up): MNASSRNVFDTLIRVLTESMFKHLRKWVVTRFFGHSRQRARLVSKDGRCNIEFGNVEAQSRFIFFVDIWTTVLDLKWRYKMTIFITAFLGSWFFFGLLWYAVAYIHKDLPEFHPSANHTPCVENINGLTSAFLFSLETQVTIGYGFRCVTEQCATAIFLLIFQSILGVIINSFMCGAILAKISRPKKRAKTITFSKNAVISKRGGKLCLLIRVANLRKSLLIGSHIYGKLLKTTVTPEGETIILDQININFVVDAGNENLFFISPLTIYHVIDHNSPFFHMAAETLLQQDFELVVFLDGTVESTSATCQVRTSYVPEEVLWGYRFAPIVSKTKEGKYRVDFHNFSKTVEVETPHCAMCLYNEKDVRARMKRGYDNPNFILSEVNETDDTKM
Measles CPE – protection of cells from measles virus; 1.5% of 140,000 active; Measles virus-infected cells, CPE protection, absorbance; protection (pct of control), % at 4 µM; in the data active means protection mostly above about 24%, no sharp cut-off; inactive means mostly below about 26%
ROMK retest – confirmation of human ROMK potassium channel modulators; shares compounds with ROMK primary; ROMK thallium flux, fluorescence ratio; stronger effect = lower value; normalized thallium flux (F/F0 slope) at 10 µM; 54% of 3,000 active; AID 1917;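 active means Flux at 10 µM at least 3 SD below or above vehicle control mean in one or both replicates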
A number is an active result; n = inactive; u = inconclusive; x = no result shown. Compounds with a hit are over-represented: about 3% of the library has one in this group of screens.

SMILES	INS promoter inh	sdo1 growth	ROMK primary	Measles CPE	ROMK retest
COc1ccccc1N1CCN(Cc2ccsc2)CC1	x	n	n	n	x
CC1=C(C(=O)OC2CCCCC2)C(c2ccco2)C2=C(CC(C)(C)CC2=O)N1 (configuration not stated)	n	n	x	n	n
Cc1ccc(-n2cccn2)c(CN2CCC(CO)(CCc3ccccc3)CC2)c1	x	x	-3.3	x	0.061
O=C(Nc1ccccc1Cl)C1CCN(Cc2cnn(-c3ccccc3)c2-n2cccc2)CC1	x	n	-3.2	n	0.054
CC1CCCC(C)N1C(=O)COC(=O)c1ccc2c(c1)OCO2 (configuration not stated)	x	n	n	n	x
CC1CCCN(C(c2cccs2)c2nnnn2Cc2ccccc2)C1 (configuration not stated)	n	n	n	n	x
Cc1cc(C)n(-c2nc(Nc3ccccc3C)nc(-n3nc(C)cc3C)n2)n1	n	n	x	n	x
CC(=O)ONC(=Nc1ccccc1)c1nonc1N	x	x	n	x	x
CCOCC(=O)Nc1nc2ccc(S(C)(=O)=O)cc2s1	n	n	x	n	x
COc1ccc(CCn2c(=O)c3cccnc3n(Cc3ccc([N+](=O)[O-])cc3)c2=O)cc1OC	x	x	n	x	x
COc1ccc(-c2nc(SC)n(C(=O)c3ccco3)n2)cc1	u	n	n	n	x
CC(=C\c1ccccc1)/C=C1/SC(=S)N(CCC(=O)Nc2ccccn2)C1=O	n	x	n	x	x
COC(=O)CC(NC(=O)c1ccc(C)cc1)c1ccccc1 (configuration not stated)	n	n	x	n	x
O=C(COc1ccccc1)NCC1CCCO1 (configuration not stated)	n	n	x	n	x
C(=N\Nc1nc2ccccc2[nH]1)/C1CCCCC1	n	x	n	x	x
O=C(CCCCN1CCCCC1)c1ccc2c(c1)Cc1ccccc1-2	n	x	-4.5	x	0.064
CCCN1Cc2cccc(C(=O)N3CCN(c4cc(Cl)ccc4C)CC3)c2C1=O	x	n	x	n	u
CC1CCN(C(=O)c2ccc(S(=O)(=O)N(C)C)cc2)C(C)C1 (configuration not stated)	n	n	3	n	n
CC(/C=C1\SC(=S)N(CCCC(=O)Nc2ccc(C(=O)O)cc2)C1=O)=C\c1ccccc1	n	n	-2.8	n	0.058
CC(C)Cc1nc(C(N)=O)c2[nH]c(=O)n(-c3ccc(F)cc3)c2n1	x	n	x	n	x
Cc1ccc(-c2nc3cc(N)ccc3o2)cc1	n	n	x	n	x
N#Cc1ccc(/C=C/C(=O)c2ccc3c(c2)OCO3)cc1	n	x	n	x	x
CN(C)c1cc(O)c(C(=S)Nc2ccccc2)c(N(C)C)c1	n	n	-3.3	n	0.063
CCCC1(C(=O)OC)NC(c2cccc(F)c2)C2C(=O)N(CC)C(=O)C21 (configuration not stated)	n	n	x	n	n
Cc1ccc(NC(=O)/C(=C/c2cccc(Br)c2)NC(=O)c2ccco2)cc1	n	n	n	n	x
SMILES	INS promoter inh	sdo1 growth	ROMK primary	Measles CPE	ROMK retest
O=C(CNS(=O)(=O)c1ccc(Br)s1)NC1CCCc2ccccc21 (configuration not stated)	n	n	-3.81	n	0.0668
CCOC(=O)c1c(NC(=S)Nc2ccccc2)sc2c1CC(C)(C)SC2	n	n	n	n	x
COc1ccccc1-c1cc(C(=O)NCCc2ccccc2)no1	n	n	3.5	n	n
CCCc1ccc(O)c(N=Cc2cc(Br)cc(OCC)c2O)c1	n	x	n	x	n
CCC(NC(=O)Nc1nnc(C(F)(F)F)s1)(C(F)(F)F)C(F)(F)F	x	n	-5.8	n	0.062
Nc1c(C(=O)N/N=C/c2ccc(OCc3ccccc3)cc2)cnn1-c1ccccc1	x	x	-12.9	x	n
CSc1cccc(NC(=S)N(CCCN2CCCC(C)C2)Cc2cccs2)c1 (configuration not stated)	n	x	-4.39	x	0.0578
Cc1ccc(C(=S)NCS(=O)(=O)c2ccc(C)cc2)cc1	n	n	x	n	x
COc1ccc(OC)c(CC(NC(C)=O)C(=O)NC2CCN(c3c(Cc4ccccc4)c(C)nc4ncnn34)CC2)c1 (configuration not stated)	n	n	n	n	x
CC(C)(C)c1ccc(C(=O)OCCNC(=O)c2c(Cl)nc3ccccn23)cc1	n	n	x	n	x
CCc1cc2c(nc1CC)CCN(CC/C(C)=N/OC[C@H]1O[C@H](c3ccccc3)C=C[C@@H]1Oc1ccc(OC)cc1)C2	n	n	-4.7	n	0.054
CCOc1ccc(/C=C/C(=O)c2c(O)c3ccccc3oc2=O)cc1	n	n	x	n	0.063
O=C(Nc1ccccc1)Nc1cccc(C(F)(F)F)c1	n	x	n	x	x
CC(C)NC(=O)CN1CCN(c2ncccn2)CC1	n	n	x	n	x
CCn1c2ccccc2c2cc(CNCc3ccc(OC)cc3OC)ccc21	x	x	-5.1	x	0.046
Cc1ccc(NS(=O)(=O)c2ccc(-c3csc(C)n3)s2)c(C)c1	x	x	-11	x	n
CC(=O)c1cc2ccc(O)cc2oc1=O	x	x	-6.4	x	0.05
COc1cccc(-c2cc(C(=O)NCc3cccs3)no2)c1	x	x	-2.08	x	n
COc1cc(/C=N/NC(=O)CC#N)cc(Br)c1O	x	x	n	x	x
CC(C)c1cccc(C(C)C)c1NC(=O)COC(=O)C1=COCCO1	x	x	n	x	x
O=C(Nc1ccc(F)cc1)Nc1ccc(NC(=O)c2ccccc2O)cc1	x	x	-11	x	n
Cc1ccccc1OCC(O)CN1CCN(CCN2C(=O)c3cccc4cccc(c34)C2=O)CC1 (configuration not stated)	x	n	x	n	x
COc1ccc(NCC(=O)N/N=C2\CCCC(C)C2)cc1 (configuration not stated)	n	n	2.09	n	n
COC(=O)c1cc([N+](=O)[O-])c(-n2cncn2)c([N+](=O)[O-])c1	x	x	-7.8	x	0.043
Cc1cccc(Oc2ccc(NC(=O)c3ccccc3C(=O)O)cc2)c1C	x	x	1.6	x	n
SMILES	INS promoter inh	sdo1 growth	ROMK primary	Measles CPE	ROMK retest
O=S(=O)(c1cccc(S(=O)(=O)N2CCCC2)c1)c1cccc(S(=O)(=O)N2CCCC2)c1	x	n	-5.7	n	0.066
COCCNC(=S)N1CCOCC1	x	n	x	n	x
CCNC(=O)c1c(O)c2ccccc2[nH]c1=O	n	n	2.6	n	n
CC(=O)/C(=C/c1ccccc1)C(=O)Nc1ccccc1C	x	x	-3.6	x	0.048
COc1ccc(/C=C(\C#N)C(=O)N2CCOCC2)cc1Br	n	n	-3.7	n	0.051
COc1cc([N+](=O)[O-])ccc1NC(=O)/C=C\C(=O)O	x	x	n	x	x
O=C(NNC(=O)C1CCCN(S(=O)(=O)c2ccc3ccccc3c2)C1)C1CC1 (configuration not stated)	n	x	n	x	x
CC#C[C@]1(O)CC[C@H]2[C@@H]3CCC4=CC(=O)CCC4=C3[C@@H](c3ccc(N(C)C)cc3)C[C@@]21C	n	n	x	n	x
Cc1ccc2nc(Cl)c(/C=N/NC(=O)[C@H]3C[C@@H]3c3ccccc3)cc2c1	n	n	n	n	x
CC(=N/O)/C(C)=N\NC(=O)c1ccccn1	n	x	-3.9	x	n
CCCN(CCC)C(=O)NC1CC(=O)N(c2ccc(OC)cc2)C1 (configuration not stated)	x	n	x	n	x
CC(NS(=O)(=O)/C=C/c1ccccc1)c1ccccc1 (configuration not stated)	x	x	n	x	x
COc1ccc(CNCCC(c2ccccc2)c2ccc3c(c2)OCO3)cc1 (configuration not stated)	n	n	x	n	0.053
COc1cc(/C=C2/C(=O)NN(c3ccc(Cl)cc3)C2=O)ccc1OC(=O)c1ccco1	n	n	-3.3	n	n
CN(C)CCNS(=O)(=O)c1ccc(N2CCN(c3ccc(F)cc3)CC2)c([N+](=O)[O-])c1	n	n	-3.98	n	0.0645
Cc1cc(C)n(-c2nc(Nc3ccccc3C(F)(F)F)nc(-n3nc(C)cc3C)n2)n1	x	n	x	n	u
